Drawing on PubChem BioAssay AID1347076 (National Center for Advancing Translational Sciences (NCATS), 2019), this text covers Potency for 98 compounds.

SMILES strings stand for the structures. The whole screen tested about 400,000 compounds, of which about 13,000 (3.2%) were called active. Entries that show only a call come without a potency. Another 18% or so got no clear call; they are omitted. This is one part of a sample in which actives are shown more often than they occur. Calls follow the shape of the dose curve; as a rule, active = well fitted cell-killing curve with a large enough effect; inconclusive = small, poorly fitted or top-dose-only effect, or effect the other way; inactive = flat fitted curve, though single readings scatter.
Potency is read from the fitted curve at half-maximal effect.

The test is described as follows: qHTS assay for MDR1-selective chemotherapeutics: Primary screen using the drug-selected MDR subline cells KB-V1. Also: nearly all actives have a fitted effect of over 60% in size. To be noted: KB-V1 MDR cells viability, CellTiter-Glo, 72 h; series mostly up to 46.1 µM. In a few lines: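 Compound-treated KB-V1 multidrug-resistant cells, 72 h, 37 degrees C; viability by CellTiter-Glo. Fitted qHTS curves give the values.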
Background: Quantitative high-throughput screening tests each substance at several concentrations.
For the compound `COc1ccc(CCNc2nc(C)cc(C)n2)cc1OC`, the Potency result was “inactive”.

Regarding `CC/C(C)=N/Nc1nc2sc3c(c2c(=O)[nH]1)CC(C)(C)OC3`, the Potency entry is “inactive”.

Take `COc1ccc(C(=O)COC(=O)c2c(C)noc2C)cc1Cl`: the Potency entry is “inactive”.

Regarding `C/C=C/C(=O)Nc1ccc(N2CCN(c3ccc(C(F)(F)F)cn3)CC2)nc1`, the Potency result was “inactive”.

With `COc1ccc(C(=O)Nc2cccc(NC(=O)c3ccc(OC)cc3OC)n2)c(OC)c1`, the Potency entry is “inactive”.

On to `O=C(NCCS(=O)(=O)N1CCN(c2ccccc2)CC1)c1cc(=O)c2ccccc2o1`, for which the Potency entry was “inactive”.

Turning to `Cc1ccc(OCC(=O)NNC(=S)NCc2ccccc2)cc1`, the Potency result was “inactive”.

For the compound `CCOC(=O)c1c(NC(=O)Cc2coc3ccc(CC)cc23)sc2c1CCC2`, the Potency result is “inactive”.

On to `C[C@H]1CN([C@@H](C)CO)C(=O)CCCn2nncc2CO[C@@H]1CN(C)Cc1ccc(Oc2ccccc2)cc1`, for which the Potency entry was “inactive”.

Regarding `CCOC(=O)N1CCN(S(=O)(=O)c2ccc(OC)cc2)CC1`, the Potency result was “inactive”.

For the compound `Cc1ccc(Nc2c3c(nc4ccccc24)CCC3)cc1`, the Potency is 5.8 µM (active).

For `CCOc1ccccc1NC(=O)Cn1nnc(C(=O)Nc2ccc(C)c(C)c2)c1N`, the Potency result was “inactive”.

For `CCC(=O)N1CCc2cc(Br)c(S(=O)(=O)NCCN3CCCCC3CC)cc21` (stereo not drawn), the Potency was 10.3 µM (active).

As to `O=C1NC(Cc2ccccc2)c2nc3ccc(Br)cc3c(=O)n2-c2cc3ccccc3cc21` (stereo not drawn), the Potency result is “inactive”.

Take `COc1ccc(Cl)cc1NC(=O)CCS(=O)(=O)c1ccc(Br)cc1`: the Potency result is “inactive”.

On to `O=C(Cc1ccc(Cl)cc1)Nc1ccc2nn(-c3ccc(Cl)cc3)nc2c1`, for which the Potency entry was “inactive”.

For the compound `CCc1ccc(-c2nn(-c3ccccc3C)cc2C(=O)N2CCN(C3CCS(=O)(=O)C3)CC2)cc1` (stereo not drawn), the Potency was 14.6 µM (active).

In the case of `C[C@H]1CN([C@@H](C)CO)C(=O)c2cc(-c3ccccc3F)cnc2O[C@H]1CN(C)C(=O)C1CCOCC1`, the Potency result was “inactive”.

Consider `COc1cc(C(O)c2nc(-c3cccc(C(=O)O)c3)cs2)ccc1F` (stereo not drawn), for which the Potency entry is “inactive”.

Take `Cc1ccc(Cn2cc(CN3CC(N4CCN(C)CC4)CS3(=O)=O)nn2)cc1` (stereo not drawn): the Potency entry is “inactive”.

For the compound `COCCN(CCOC)S(=O)(=O)c1ccc(C(=O)Nc2nc3c(s2)CCc2ccccc2-3)cc1`, the Potency is 8.2 µM (active).

Regarding `COc1ccccc1OCC(=O)Nc1ccccc1C(=O)NC1CC1`, the Potency entry is “inactive”.

As for `C/C(=N\NC(=O)CSc1nc2ccccc2c(=O)n1-c1ccccc1C)c1cccs1`, the Potency was 2.31 µM (active).

Turning to `COc1cccc(N2CCN(C(=O)CCCCCn3c(=O)[nH]c4ccccc4c3=O)CC2)c1`, the Potency entry is “inactive”.

As to `O=C(NCc1cccnc1)c1cc(C2CCCCN2C(=O)CCc2ccccc2)on1` (stereo not drawn), the Potency entry is “inactive”.

As to `COc1ccc(CNC(=O)c2ccc(-c3cccnc3)c3ccoc23)cc1OC`, the Potency is 18.4 µM (active).

In the case of `CCOC(=O)c1[nH]c(C)c(C(=O)OCC(=O)N2c3ccccc3CC2C)c1C` (stereo not drawn), the Potency is 2.06 µM (active).

In the case of `COCOc1cccc(CN2CCC(C)(Oc3ccc(SC)cc3)C2)c1` (stereo not drawn), the Potency entry is “inactive”.

For the compound `CC(C)CCNC(=O)c1[nH]c(C(F)(F)F)nc1-c1ccccc1`, the Potency entry was “inactive”.

Consider `COc1ccc(NS(=O)(=O)c2cc(NC(=O)c3ccc(S(=O)(=O)N(C)C)cc3)ccc2N2CCOCC2)cc1`, for which the Potency result was “inactive”.

As to `C/C(=C\c1ccccc1)C1NC(=O)c2c(sc3c2CCCC3)N1` (stereo not drawn), the Potency entry was “inactive”.

As for `CCN(CCCNC(=O)c1cc(Nc2ccc(OC)cc2)nc2ccccc12)c1cccc(C)c1`, the Potency result was “inactive”.

`COC(=O)C(C)Oc1ccc2c(c1)O/C(=C\c1cccc(Br)c1)C2=O` (stereo not drawn): the Potency result was “inactive”.

As for `CCOC1=C2CN(S(=O)(=O)c3ccc(C)cc3)[C@H](c3cccs3)C[C@H]2[C@H]2C(=O)N(c3ccccc3)C(=O)[C@H]2C1`, the Potency entry is “inactive”.

Consider `COc1ccc(C(C)(C)C)cc1NC(=O)CN(C)C1=NS(=O)(=O)c2ccccc21`, for which the Potency result was “inactive”.

For `O=C(CCl)NNc1nc(-c2ccccc2)c2cc(Cl)ccc2n1`, the Potency result was “inactive”.

As for `C[C@H]1CN([C@@H](C)CO)S(=O)(=O)c2ccc(Br)cc2O[C@H]1CN(C)C(=O)c1cnccn1`, the Potency result was “inactive”.

Turning to `O=C1NC[C@H](CCCCN2C[C@H](Cc3ccc(O)cc3)N(CCc3ccccc3)C(=O)C2=O)N(CCc2ccccc2)C1=O`, the Potency entry is “inactive”.

Take `Fc1ccc(-c2nn(-c3ccccc3Cl)c3c2cnc2ccccc23)cc1`: the Potency result is “inactive”.

As to `CC1CCN(C(=O)c2ccc(S(=O)(=O)Cc3cc(F)ccc3F)c([N+](=O)[O-])c2)CC1`, the Potency was 14.6 µM (active).

Consider `CCOC(=O)C1CCCN(C(=O)c2ccc(N(C)C)cc2)CC1` (stereo not drawn), for which the Potency result is “inactive”.

For the compound `O=C(c1cc(-c2ccc(F)cc2)on1)N1CCN(c2ccc(F)cc2)CC1`, the Potency result was “inactive”.

As to `Cc1cc(C)cc(-n2ccnc2SCC(=O)Nc2nc3ccccc3s2)c1`, the Potency result is “inactive”.

Regarding `Cc1nn(-c2ccccc2)c(C)c1/C=N/NC(=O)CSc1nc2ccccc2c(=O)n1-c1ccccc1`, the Potency result was “inactive”.

Regarding `COc1ccc(-c2nc3c4ccccc4n(CC(=O)Nc4ccc(C(C)=O)cc4)c(=O)n3n2)cc1`, the Potency result was “inactive”.

Consider `O=C(CSc1nnc(-c2cccnc2)n1CCc1ccccc1)NCc1ccccc1`, for which the Potency result was “inactive”.

`CC(C)(C(=O)N1CCC1(C)C(=O)NS(=O)(=O)c1ccc(Br)cc1)c1ccccc1` (stereo not drawn): the Potency entry was “inactive”.

`COc1ccc(NC(=O)CCC(=O)Nc2cc(OC)c(NC(=O)c3ccco3)cc2OC)c(OC)c1`: the Potency entry was “inactive”.

For the compound `Cc1ccc(S(=O)(=O)N2CCCCC2)cc1NC(=O)CCNC(=O)c1ccccc1Cl`, the Potency result was “inactive”.

Regarding `O=C1c2ccccc2C(=O)c2c1cccc2N1CCN(Cc2ccccc2)CC1`, the Potency is 18.4 µM (active).

As for `Cc1[nH]c2ccccc2c1C(=O)C(C)Sc1nnc(C2CC2)o1` (stereo not drawn), the Potency is 7.31 µM (active).

Take `O=c1c2c(nc3n1CCCCC3)sc1c(O)cccc12`: the Potency result is “inactive”.

On to `O=C(NCC(O)c1nc2ccccc2[nH]1)c1ccc(Br)cc1` (stereo not drawn), for which the Potency entry is “inactive”.

As for `COc1cccc(C(=O)Nc2ccc(N3CCCC3)cc2)c1`, the Potency is 5.8 µM (active).

With `CCCOc1ccccc1C1CC(=O)Nc2cc3c(cc21)OCO3` (stereo not drawn), the Potency was 4.61 µM (active).

With `Cc1ccc(C(=O)CSc2nc3ccccc3c(=O)n2N)o1`, the Potency is 11.6 µM (active).

Take `OCCC#Cc1ccc(N2C(c3ccsc3)=Cc3ccc(F)cc3C2c2c[nH]c3ccccc23)cc1` (stereo not drawn): the Potency result is “inactive”.

As for `CCc1ccc(NC(=O)c2nn(-c3ccc(C)cc3)c(=O)n(C)c2=O)cc1`, the Potency result is “inactive”.

Consider `c1ccc(Cn2nnc3c(NCC4CC4)ncnc32)cc1`, for which the Potency result was “inactive”.

With `COc1ccc(NC(=O)N2CCCC(C(=O)Nc3ccccc3OC)C2)cc1` (stereo not drawn), the Potency result is “inactive”.

With `O=c1c(NCc2cccs2)nccn1-c1ccccc1`, the Potency entry was “inactive”.

For the compound `Cc1ccc2nc(NC(=O)C3CCN(S(=O)(=O)c4ccc5c(c4)oc(=O)n5C)CC3)sc2c1`, the Potency result was “inactive”.

On to `CC1=C(C(=O)N(C(C)C)C(C)C)CC(CC(=O)NCC2CCCCC2)C(=O)N1Cc1ccccc1` (stereo not drawn), for which the Potency entry was “inactive”.

Consider `Cc1ccc(-c2nc3ccccc3[nH]2)cc1N`, for which the Potency is 10.3 µM (active).

As to `CC(Nc1ccc(-c2nc(-c3ccco3)no2)cc1[N+](=O)[O-])c1ccccc1` (stereo not drawn), the Potency entry is “inactive”.

As for `COc1ccc(C(=O)NCc2nnc(SCCOc3ccccc3)n2C)cc1`, the Potency result is “inactive”.

Consider `Cc1cc2ccccc2n1CCNC(=O)c1ccc(F)cc1`, for which the Potency result is “inactive”.

Consider `CCSc1nnc(-c2cc3c(s2)-c2ccccc2CC3)o1`, for which the Potency entry was “inactive”.

Regarding `COc1ccc(N(C)S(=O)(=O)c2ccc3c(c2)CC(C)N3C(=O)C2CC2)c(OC)c1` (stereo not drawn), the Potency is 8.2 µM (active).

In the case of `Cn1c(=O)c2c(nc(Br)n2CCSc2nc3ccccc3o2)n(C)c1=O`, the Potency was 6.51 µM (active).

For the compound `CN1OC[C@@H]2CN(C(=O)c3ccc(-c4ccccc4)cc3)[C@H](c3ccc(-c4cccc(F)c4)cc3)C[C@@H]21`, the Potency result is “inactive”.

With `O=C(N=C1SC2CS(=O)(=O)CC2N1Cc1ccccc1)c1ccccc1` (stereo not drawn), the Potency result is “inactive”.

In the case of `Cc1nnc(NC(=O)CSc2nc(C3CCCCC3)nc3ccccc23)s1`, the Potency entry is “inactive”.

As to `CN(C)c1ccc(/C=C/C=C/c2ccnc3ccccc23)cc1`, the Potency was 6.51 µM (active).

With `Cc1c(NS(=O)(=O)c2ccc(Cl)cc2)c(=O)n(-c2ccccc2)n1C`, the Potency entry was “inactive”.

On to `CCc1nn(CCCC(=O)NCc2ccccc2OC)c(=O)c2cc3occc3n12`, for which the Potency result was “inactive”.

In the case of `Cc1ccccc1NC(=O)C1CCN(C(=O)NC2CCCCC2)CC1`, the Potency result was “inactive”.

For the compound `Brc1ccc(-c2noc(-c3ccccc3)n2)o1`, the Potency result is “inactive”.

With `Cc1ccc(NC(=O)c2ccco2)cc1`, the Potency entry was “inactive”.

Turning to `COc1ccc(NC(=O)CCCN2C(=O)CCn3nc(-c4cn(C)c5ccccc45)cc32)cc1OC`, the Potency entry was “inactive”.

Consider `CCN(CC(=O)Nc1ccc(OC)cc1)C(=O)c1ccc(Cl)c(S(=O)(=O)N2CCCC2)c1`, for which the Potency result was “inactive”.

As for `Clc1ccccc1CSc1nnc(-c2ccco2)c(-c2ccco2)n1`, the Potency is 20.6 µM (active).

Take `CCCC(=O)N1CCC1(C)C(=O)NS(=O)(=O)c1ccc(Cl)cc1` (stereo not drawn): the Potency entry was “inactive”.

With `O=C(NC(=O)c1ccccc1)Nc1ccccc1O`, the Potency result was “inactive”.

`Cc1ccc(S(=O)(=O)n2nc(C)c(S(=O)(=O)N3CCCCCC3)c2C)cc1`: the Potency result is “inactive”.

`Cc1cccc(-n2c(SCC(N)=O)nc3c(c2=O)C2(CCCCC2)Cc2ccccc2-3)c1`: the Potency was 18.4 µM (active).

With `Cc1cccc(-n2ccnc2SCC(=O)Nc2cccc3ccccc23)c1C`, the Potency result was “inactive”.

Turning to `COc1cccc(Cn2c(SCc3ccc(C(=O)N4CCC(C)CC4)cc3)nc3ccncc32)c1`, the Potency entry is “inactive”.

For `Cc1ccc(C)c(C(O)c2ncc(-c3cccc4ccccc34)[nH]2)c1` (stereo not drawn), the Potency result is “inactive”.

Consider `O=C(Cn1nnc(-c2ccc3c(c2)OCO3)n1)NCc1ccco1`, for which the Potency entry is “inactive”.

Consider `Oc1c(Br)cccc1/C=N/Nc1c(F)c(F)c(F)c(F)c1F`, for which the Potency is 25.9 µM (active).

For the compound `OCCNc1nc(Nc2ccc(Cl)c(Cl)c2)nc2ccccc12`, the Potency is 9.2 µM (active).

As to `Cc1ccc(C(=O)NC(C)C(c2cccs2)N2CCOCC2)cc1C` (stereo not drawn), the Potency entry was “inactive”.

As for `CCN(CC)S(=O)(=O)c1ccc2c(c1)c(=O)c(C(=O)N1CCN(c3cccc(Cl)c3)CC1)cn2C`, the Potency entry is “inactive”.

Consider `O=C(c1cc2c(s1)CCC2)N1CCN(c2ccccc2)CC1`, for which the Potency is 20.6 µM (active).

Regarding `O=C(NC1CCCCC1)c1cc(C2CC2)on1`, the Potency entry is “inactive”.

Regarding `O=C(O)CCCCCNc1ncnc2ccc(Br)cc12`, the Potency result was “inactive”.

For the compound `CNC(=S)NNC(=O)c1ccc(N(C)C)cc1`, the Potency is 11.6 µM (active).
